Among the data in the supplement of paper PMC6555819 are PBM binding z-score values, retold here.

This assay relates to PPARa:RXRa (NR concentration 270 nM, RXRa partner concentration 90 nM). The experiment in a line: PBM binding z-score (relative to random genomic background probes); higher = stronger binding; sequences stand for … in GC…GCGATTGACAGCGTAGAATGAAGG
The method, boiled down:
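Antibodies against each partner of ligand-free nuclear receptor dimers (one per run) detected binding on custom Agilent 4×180K protein-binding microarrays after 1 h incubation. The double-stranded probes had 34-nt variable regions carrying direct-repeat seeds, single-nucleotide variants, half-site ablations and random human genomic background sequences. Binding z-scores, from regression-normalized fluorescence, use the random background probes as reference.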
Take ATATGTAGGTTAGGATCATTCAGAAAGTAGGGAA: the PBM binding z-score stood at 2.83. Consider CGAGCTAGGTCACCAGGACAGTGAAGAGGTTGGA, for which the PBM binding z-score is 3.81. The result for CCAGAAAGGTGAAAGGTAACTCAGTCTGGTACGC reads 5.13; that for CGTCAAAGTTCAACTAAGGTAACGTATAGCACGC, 5.23; that for CGCACTAGGTCAAAGGACAGTGAAAGGCGACGTA, 5.48. Take CGAACTAGGTTACCAGGACAGTGAAGAGGTTGGA: the PBM binding z-score is 2.53. The result for ATATGTAGGTTAGGGTCGTTCAGAAAGTAGGGAA reads 4.31; that for CGAACTAGGTCAAAGGACAGTGACAGGCGACGTA, 5.56; that for CGTCCAAGGGCAGCAGGTCAGTGAAAGCGACGTG, 0.938. The result for CGAACTAGGTCACCAGGACACTGAAGAGGTTGGA reads 5.31. In the case of GCTTACGGGTCAAAGGTTACAGCATGAATAGAAT it was 7.24; in that of TTACCAAGGTGAAAGGTCGTTGAAGCACGCCTTG, 5.82. In turn, CGAACTAGGTCAAAGGACAATGAAAGGCGACGTA returned a PBM binding z-score of 5.61. GCTTACGGGTCAAAGGTTATAGTATGAATAGAAT: the PBM binding z-score is 6.76. The result for CGTCCAAGGTCATAGGAGGTCACTGAAGACAGAT reads 6.26; that for ATCGAAAGGTCGACGAGGTGAGTATGCACCGTTT, 4.53; that for CGAACTAGGTCTCCAGGACAGTGAAGAGGTTGGA, 0.539.
